# Measurements published in PubChem BioAssay (NCI).
# About 79,000 compounds went through this panel and 15% of them were active in at least one assay; those are over-represented in the sample as a whole. Values without a mark were called inactive. Activity calls are given as the source filed them. No stated cut-off is given here; in the data, active means growth inhibition above about 70%; inactive means the rest.
# Legend:
# [1] = NCI Yeast Anticancer Drug Screen. Data for the rad52 strain (AID 147);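 further: 0% = growth of vehicle-treated control cultures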; conditions: S. cerevisiae rad52 mutant growth inhibition, hits give high values
# Method in brief: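 DNA repair-defective yeast; compound exposure; growth scored against vehicle controls.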
# [2] = NCI Yeast Anticancer Drug Screen. Data for the wt1 strain (AID 149);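 further: 0% = growth of vehicle-treated wt1 cultures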; conditions: S. cerevisiae wt1 strain (SPY 50644) growth inhibition, hits give high values
# Method in brief: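 Yeast wt1 strain exposed to compounds; growth inhibition measured relative to vehicle-treated controls.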
# [3] = NCI Yeast Anticancer Drug Screen. Data for the rad50EPP+ strain (AID 151);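 further: 0% = growth of vehicle-treated control cultures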; conditions: S. cerevisiae rad50 mutant strain, hits give high values
# Method in brief: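 rad50EPP+ yeast treated with test compounds. Readout: growth vs vehicle control.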
# [4] = NCI Yeast Anticancer Drug Screen. Data for the mgt1 strain (AID 153); conditions: S. cerevisiae mgt1 mutant growth inhibition, hits give high values
# Method in brief: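 Growth inhibition relative to vehicle controls was scored for the mgt1 yeast strain after compound exposure.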
# [5] = NCI Yeast Anticancer Drug Screen. Data for the rad50 strain (AID 155);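 further: 0% = growth of vehicle-only cultures of the same strain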; conditions: S. cerevisiae rad50 strain growth inhibition, hits give high values
# Method in brief: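 Yeast carrying a defined DNA repair defect were exposed to test compounds, and growth was compared with vehicle-treated controls to give percent inhibition.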
# [6] = NCI Yeast Anticancer Drug Screen. Data for the mec2-1 strain (AID 157); conditions: S. cerevisiae mec2-1 strain, hits give high values
# Method in brief: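 Growth inhibition is read against vehicle-treated controls after compound exposure of the mec2-1 yeast strain, which is defective in DNA damage repair or cell cycle control.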
# [7] = NCI Yeast Anticancer Drug Screen. Data for the rad14 strain (AID 159);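 further: 0% = growth of vehicle-treated control cultures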; conditions: S. cerevisiae rad14 strain growth inhibition, hits give high values
# Method in brief: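 Yeast cells carrying a defined DNA-repair defect were exposed to compounds, and growth inhibition was calculated relative to vehicle-treated control cultures.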
# [8] = NCI Yeast Anticancer Drug Screen. Data for the sgs1 mgt1 strain (AID 161);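 further: 0% = growth of cultures given vehicle only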; conditions: S. cerevisiae sgs1 mgt1 strain, hits give high values
# Method in brief: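 Percent growth inhibition was derived by comparing compound-exposed mutant yeast with vehicle-exposed cultures. The strain carries alterations in DNA damage repair.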
# [9] = NCI Yeast Anticancer Drug Screen. Data for the CLN2oe strain (AID 163);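 further: 0% = growth of vehicle-only control cultures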; conditions: S. cerevisiae CLN2oe strain, hits give high values
# Method in brief: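 Compound-treated yeast; growth vs vehicle ctrl = % inhibition. Genetically altered strain (cell-cycle control).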
# [10] = NCI Yeast Anticancer Drug Screen. Data for the cln2 rad14 strain (AID 165);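 further: 0% = growth equal to vehicle treated cultures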; conditions: S. cerevisiae cln2 rad14 strain, hits give high values
# Method in brief: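 Growth inhibition, relative to vehicle-treated controls, is the read-out. The test organism is a yeast strain with defined genetic alterations, cln2 rad14.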
# [11] = NCI Yeast Anticancer Drug Screen. Data for the bub3 strain (AID 167); conditions: S. cerevisiae bub3 mutant strain, hits give high values
# Method in brief: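 Compounds were applied to a genetically altered yeast strain carrying a cell-cycle control defect. Growth inhibition was scored against vehicle-treated controls.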
# [12] = NCI Yeast Anticancer Drug Screen. Data for the wt2 strain (AID 169);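 further: 0% = growth of vehicle-treated yeast cultures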; conditions: S. cerevisiae wt2 strain growth inhibition, hits give high values
# Method in brief: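 Compound exposure of yeast; growth compared with vehicle controls; inhibition reported.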
# [13] = NCI Yeast Anticancer Drug Screen. Data for the mlh1 strain (AID 171);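 further: 0% = growth of vehicle-treated control cultures of the same strain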; conditions: S. cerevisiae mlh1 strain growth inhibition, hits give high values
# Method in brief: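 Compounds are applied to a genetically altered yeast strain, and its growth is compared with that of vehicle-treated cultures to give percent inhibition.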
# [14] = NCI Yeast Anticancer Drug Screen. Data for the sgs1 strain (AID 173);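 further: 0% = growth of vehicle-only control cultures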; conditions: S. cerevisiae sgs1 mutant, hits give high values
# Method in brief: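 Compounds applied to genetically altered yeast; growth compared with vehicle-treated cultures to give % inhibition.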
# [15] = NCI Yeast Anticancer Drug Screen. Data for the mlh1 rad18 strain (AID 175); conditions: S. cerevisiae mlh1 rad18 strain growth inhibition, hits give high values
# Method in brief: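 Cells of a genetically altered yeast strain, deficient in DNA damage repair, were treated with compound. Their growth was then compared with that of vehicle-treated cultures to give inhibition.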
# [16] = NCI Yeast Anticancer Drug Screen. Data for the rad18 strain (AID 177); conditions: S. cerevisiae rad18 mutant growth inhibition, hits give high values
# Method in brief: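 Compounds are applied to a repair-deficient yeast strain, and growth is compared with that of vehicle-treated cultures to give percent inhibition.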
# [17] = at 5.0 µM (retest, dose inferred, filed as 0.5)
# [18] = at 50.0 µM (retest, dose inferred, filed as 5.0)
structure (smiles),measurement,setting,value
O=c1c2ccccc2nc(-c2ccc(Cl)cc2)n1O,growth inhibition,[1]; at 1.2 µM,81% (active)
same,growth inhibition,[1]; at 3.7 µM,95% (active)
same,growth inhibition,[1]; at 11.0 µM,96% (active)
same,growth inhibition,[1]; at 33.0 µM,96% (active)
same,growth inhibition,[1]; at 100.0 µM,94% (active)
same,growth inhibition,[2]; at 1.2 µM,61%
same,growth inhibition,[2]; at 3.7 µM,89% (active)
same,growth inhibition,[2]; at 11.0 µM,96% (active)
same,growth inhibition,[2]; at 33.0 µM,96% (active)
same,growth inhibition,[2]; at 100.0 µM,96% (active)
same,growth inhibition,[3]; at 1.2 µM,47%
same,growth inhibition,[3]; at 3.7 µM,85% (active)
same,growth inhibition,[3]; at 11.0 µM,91% (active)
same,growth inhibition,[3]; at 33.0 µM,91% (active)
same,growth inhibition,[3]; at 100.0 µM,90% (active)
same,growth inhibition,[4]; at 1.2 µM,60%
same,growth inhibition,[4]; at 3.7 µM,90% (active)
same,growth inhibition,[4]; at 11.0 µM,94% (active)
same,growth inhibition,[4]; at 33.0 µM,94% (active)
same,growth inhibition,[4]; at 100.0 µM,93% (active)
same,growth inhibition,[5]; at 1.2 µM,80% (active)
same,growth inhibition,[5]; at 3.7 µM,93% (active)
same,growth inhibition,[5]; [17],28%
same,growth inhibition,[5]; at 11.0 µM,96% (active)
same,growth inhibition,[5]; at 33.0 µM,95% (active)
same,growth inhibition,[5]; [18],98% (active)
same,growth inhibition,[5]; at 50.0 µM,97% (active)
same,growth inhibition,[5]; at 100.0 µM,95% (active)
same,growth inhibition,[6]; at 1.2 µM,50%
same,growth inhibition,[6]; at 3.7 µM,56%
same,growth inhibition,[6]; [17],10%
same,growth inhibition,[6]; at 11.0 µM,83% (active)
same,growth inhibition,[6]; at 33.0 µM,84% (active)
same,growth inhibition,[6]; [18],97% (active)
same,growth inhibition,[6]; at 50.0 µM,96.7% (active)
same,growth inhibition,[6]; at 100.0 µM,88% (active)
same,growth inhibition,[7]; at 1.2 µM,98% (active)
same,growth inhibition,[7]; at 3.7 µM,98% (active)
same,growth inhibition,[7]; at 11.0 µM,98% (active)
same,growth inhibition,[7]; at 33.0 µM,98% (active)
same,growth inhibition,[7]; at 100.0 µM,98% (active)
same,growth inhibition,[8]; [17],46%
same,growth inhibition,[8]; [18],98% (active)
same,growth inhibition,[8]; at 50.0 µM,96.7% (active)
same,growth inhibition,[9]; at 1.2 µM,21%
same,growth inhibition,[9]; at 3.7 µM,26%
same,growth inhibition,[9]; at 11.0 µM,66%
same,growth inhibition,[9]; at 33.0 µM,73% (active)
same,growth inhibition,[9]; at 100.0 µM,71% (active)
same,growth inhibition,[10]; [17],-23%
same,growth inhibition,[10]; [18],84% (active)
same,growth inhibition,[10]; at 50.0 µM,87.8% (active)
same,growth inhibition,[11]; at 1.2 µM,62%
same,growth inhibition,[11]; at 3.7 µM,75% (active)
same,growth inhibition,[11]; [17],23%
same,growth inhibition,[11]; at 11.0 µM,78% (active)
same,growth inhibition,[11]; at 33.0 µM,82% (active)
same,growth inhibition,[11]; [18],97% (active)
same,growth inhibition,[11]; at 50.0 µM,87.5% (active)
same,growth inhibition,[11]; at 100.0 µM,72% (active)
same,growth inhibition,[12]; at 1.2 µM,92% (active)
same,growth inhibition,[12]; at 3.7 µM,96% (active)
same,growth inhibition,[12]; at 11.0 µM,96% (active)
same,growth inhibition,[12]; at 33.0 µM,96% (active)
same,growth inhibition,[12]; at 100.0 µM,96% (active)
same,growth inhibition,[13]; at 1.2 µM,72% (active)
same,growth inhibition,[13]; at 3.7 µM,90% (active)
same,growth inhibition,[13]; at 11.0 µM,93% (active)
same,growth inhibition,[13]; at 33.0 µM,92% (active)
same,growth inhibition,[13]; at 100.0 µM,94% (active)
same,growth inhibition,[14]; at 1.2 µM,96% (active)
same,growth inhibition,[14]; at 3.7 µM,96% (active)
same,growth inhibition,[14]; at 11.0 µM,97% (active)
same,growth inhibition,[14]; at 33.0 µM,96% (active)
same,growth inhibition,[14]; at 100.0 µM,95% (active)
same,growth inhibition,[15]; [17],48%
same,growth inhibition,[15]; [18],98% (active)
same,growth inhibition,[15]; at 50.0 µM,96.1% (active)
same,growth inhibition,[16]; at 1.2 µM,94% (active)
same,growth inhibition,[16]; at 3.7 µM,96% (active)
same,growth inhibition,[16]; at 11.0 µM,97% (active)
same,growth inhibition,[16]; at 33.0 µM,96% (active)
same,growth inhibition,[16]; at 100.0 µM,95% (active)
O=C1c2ccccc2N2OC3(N4CCCC4)CCCCC3C12c1ccccc1 (stereo unspecified),growth inhibition,[1]; at 1.2 µM,-4%
same,growth inhibition,[1]; at 3.7 µM,1%
same,growth inhibition,[1]; at 11.0 µM,10%
same,growth inhibition,[1]; at 33.0 µM,17%
same,growth inhibition,[1]; at 100.0 µM,98% (active)
same,growth inhibition,[2]; at 1.2 µM,6%
same,growth inhibition,[2]; at 3.7 µM,-9%
same,growth inhibition,[2]; at 11.0 µM,16%
same,growth inhibition,[2]; at 33.0 µM,36%
same,growth inhibition,[2]; at 100.0 µM,98% (active)
same,growth inhibition,[3]; at 1.2 µM,-33%
same,growth inhibition,[3]; at 3.7 µM,-38%
same,growth inhibition,[3]; at 11.0 µM,-28%
same,growth inhibition,[3]; at 33.0 µM,35%
same,growth inhibition,[3]; at 100.0 µM,99% (active)
same,growth inhibition,[4]; at 1.2 µM,-18%
same,growth inhibition,[4]; at 3.7 µM,-7%
same,growth inhibition,[4]; at 11.0 µM,-24%
same,growth inhibition,[4]; at 33.0 µM,-13%
same,growth inhibition,[4]; at 100.0 µM,98% (active)
same,growth inhibition,[5]; at 1.2 µM,5%
same,growth inhibition,[5]; at 3.7 µM,-5%
same,growth inhibition,[5]; [17],-35%
same,growth inhibition,[5]; at 11.0 µM,7%
same,growth inhibition,[5]; at 33.0 µM,19%
same,growth inhibition,[5]; [18],-14%
same,growth inhibition,[5]; at 50.0 µM,84.6% (active)
same,growth inhibition,[5]; at 100.0 µM,97% (active)
same,growth inhibition,[6]; at 1.2 µM,-19%
same,growth inhibition,[6]; at 3.7 µM,-7%
same,growth inhibition,[6]; [17],1%
same,growth inhibition,[6]; at 11.0 µM,-25%
same,growth inhibition,[6]; at 33.0 µM,-1%
same,growth inhibition,[6]; [18],23%
same,growth inhibition,[6]; at 50.0 µM,24.9%
same,growth inhibition,[6]; at 100.0 µM,98% (active)
same,growth inhibition,[7]; at 1.2 µM,-23%
same,growth inhibition,[7]; at 3.7 µM,-20%
same,growth inhibition,[7]; at 11.0 µM,-27%
same,growth inhibition,[7]; at 33.0 µM,-17%
same,growth inhibition,[7]; at 100.0 µM,98% (active)
same,growth inhibition,[8]; [17],-9%
same,growth inhibition,[8]; [18],-18%
same,growth inhibition,[8]; at 50.0 µM,74.7% (active)
same,growth inhibition,[9]; at 1.2 µM,-9%
same,growth inhibition,[9]; at 3.7 µM,-12%
same,growth inhibition,[9]; at 11.0 µM,-10%
same,growth inhibition,[9]; at 33.0 µM,4%
same,growth inhibition,[9]; at 100.0 µM,98% (active)
same,growth inhibition,[10]; [17],16%
same,growth inhibition,[10]; [18],33%
same,growth inhibition,[10]; at 50.0 µM,1.8%
same,growth inhibition,[11]; at 1.2 µM,-19%
same,growth inhibition,[11]; at 3.7 µM,-13%
same,growth inhibition,[11]; [17],-6%
same,growth inhibition,[11]; at 11.0 µM,-2%
same,growth inhibition,[11]; at 33.0 µM,40%
same,growth inhibition,[11]; [18],92% (active)
same,growth inhibition,[11]; at 50.0 µM,79.7% (active)
same,growth inhibition,[11]; at 100.0 µM,98% (active)
same,growth inhibition,[12]; at 1.2 µM,-18%
same,growth inhibition,[12]; at 3.7 µM,-17%
same,growth inhibition,[12]; at 11.0 µM,-14%
same,growth inhibition,[12]; at 33.0 µM,-8%
same,growth inhibition,[12]; at 100.0 µM,88% (active)
same,growth inhibition,[13]; at 1.2 µM,-46%
same,growth inhibition,[13]; at 3.7 µM,-44%
same,growth inhibition,[13]; at 11.0 µM,-41%
same,growth inhibition,[13]; at 33.0 µM,-10%
same,growth inhibition,[13]; at 100.0 µM,98% (active)
same,growth inhibition,[14]; at 1.2 µM,-1%
same,growth inhibition,[14]; at 3.7 µM,5%
same,growth inhibition,[14]; at 11.0 µM,7%
same,growth inhibition,[14]; at 33.0 µM,61%
same,growth inhibition,[14]; at 100.0 µM,98% (active)
same,growth inhibition,[15]; [17],-33%
same,growth inhibition,[15]; [18],35%
same,growth inhibition,[15]; at 50.0 µM,18.8%
same,growth inhibition,[16]; at 1.2 µM,-9%
same,growth inhibition,[16]; at 3.7 µM,-7%
same,growth inhibition,[16]; at 11.0 µM,-7%
same,growth inhibition,[16]; at 33.0 µM,15%
same,growth inhibition,[16]; at 100.0 µM,98% (active)
